Screening data deposited in PubChem BioAssay by National Center for Advancing Translational Sciences (NCATS).
Rows were chosen to be rich in hits. Some 10% of all compounds tested hit in one or more screens of this group.
BAZ2B inh – blocks human BAZ2B; Q9UIF8; AlphaScreen BAZ2B-H3K14Ac peptide displacement; Potency, µM (doses to about 114 µM), inactives show at the highest dose activity change, negative = inhibition, actives largely listed as inhibitors; 4.4% of 360,000 active; further: potency means the concentration at half of the fitted maximal effect; on the % scale 0 is the no-effect control and ±100 the full control effect; nearly all actives have a fitted effect of over 60% in size
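In this displacement format the biotinylated H3(5-23) peptide acetylated at Lys14 serves as ligand at 50 nM, with BAZ2B at 50 nM in PBS pH 7.4 containing 0.01% Tween-20. Donor and acceptor beads are 10 ug/mL final.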
HP1b binding inh – HP1-beta chromodomain-methylated histone interaction inhibition; AlphaScreen HP1-beta / biotin-H3K9me3 peptide binding; Potency, µM (series often up to 114 µM), without a hit: top-dose activity change, negative = inhibition, actives largely listed as inhibitors; 0.56% of 390,000 active; AID 540317; further: potency means the concentration at half of the fitted maximal effect; nearly all actives have a fitted effect of over 70% in size
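Compound inhibition of the preformed complex between 50 nM HP1-beta and 50 nM biotinylated H3K9me3 peptide was read by AlphaScreen. Buffer was PBS pH 7.4 with 0.01% Tween-20. Incubations ran 30 min at room temperature, with 10 ug/mL donor/acceptor beads.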
JMJD2A Tudor inh – JMJD2A Tudor domain (human) inhibition. O75164. AlphaScreen JMJD2A-Tudor / H3K4me3 peptide binding. Potency, µM (doses to about 114 µM), for inactives: at the top dose activity change, negative = inhibition, actives largely listed as inhibitors. 4.4% of 390,000 active. AID 504339; further: potency means the concentration at half of the fitted maximal effect; on the % scale 0 is the no-effect control and ±100 the full control effect; nearly all actives have a fitted effect of over 50% in size
G9a inh – blocks human histone lysine methyltransferase G9a; Q96KQ7; G9a H3K9 monomethylation, AlphaScreen, 2 h; Potency, µM (top dose mostly 102 µM), without a hit: at the highest dose activity, negative = inhibition, most hits filed as inhibitors; 8.8% of 350,000 active; AID 504332; further: potency means the concentration at half of the fitted maximal effect; on the % scale 0 is the no-effect control and ±100 the full control effect; nearly all actives have a fitted effect of over 75% in size
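Chemiluminescent proximity detection of H3K9 monomethylation, read after 10 min bead incubation in the dark. Reaction: 20 nM G9a, 500 nM biotin-H3K9 peptide, 20 uM SAM cofactor, 2 h, room temperature, following 15 min enzyme-compound preincubation.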
CtBP-E1A inh – blocks the CtBP interaction with E1A; AlphaScreen GST-E1A/His-CtBP binding, 1536-well; active compounds read low; activity change, % (test concentration not listed); 0.49% of 340,000 active; AID 651724; in the data active means activity change below about -65%; inconclusive means mostly about -30% to -63%; further: on the % scale 0 is the no-effect control and ±100 the full control effect
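In 5 uL wells, 23 nL compound meets equimolar GST-E1A and His-CtBP (5X stock 125 nM each) for 2 h, 37 °C. Beads (5X, 50 ug/mL) then 1 h, 37 °C, dark.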
Six1-Eya2 blk – blocks human Six1 binding to Eya2 | Q15475+O00167 | AlphaScreen GST-Six1/His-Eya2 binding, biochemical; active compounds read low | activity change, % (concentration not given with the values) | 0.56% of 360,000 active; in the data active means activity change below about -65%; inconclusive means mostly about -30% to -63%; further: on the % scale 0 is the no-effect control and ±100 the full control effect
Target sequence (O00167 whole entry, looked up): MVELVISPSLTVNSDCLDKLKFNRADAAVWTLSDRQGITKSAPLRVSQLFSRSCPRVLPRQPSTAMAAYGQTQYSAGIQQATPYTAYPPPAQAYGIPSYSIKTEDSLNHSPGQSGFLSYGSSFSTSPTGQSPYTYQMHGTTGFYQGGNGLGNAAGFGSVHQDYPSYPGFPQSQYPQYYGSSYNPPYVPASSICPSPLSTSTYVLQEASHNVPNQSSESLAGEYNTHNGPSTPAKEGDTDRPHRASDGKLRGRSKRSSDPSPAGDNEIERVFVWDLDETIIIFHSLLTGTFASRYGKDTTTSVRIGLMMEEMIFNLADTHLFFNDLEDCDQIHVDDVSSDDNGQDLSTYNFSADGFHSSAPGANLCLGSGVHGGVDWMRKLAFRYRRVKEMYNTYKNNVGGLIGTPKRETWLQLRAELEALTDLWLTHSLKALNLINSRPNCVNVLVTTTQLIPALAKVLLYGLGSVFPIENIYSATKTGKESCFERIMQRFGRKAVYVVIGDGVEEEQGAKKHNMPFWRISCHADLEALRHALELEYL
Target sequence (Q15475 whole entry, looked up): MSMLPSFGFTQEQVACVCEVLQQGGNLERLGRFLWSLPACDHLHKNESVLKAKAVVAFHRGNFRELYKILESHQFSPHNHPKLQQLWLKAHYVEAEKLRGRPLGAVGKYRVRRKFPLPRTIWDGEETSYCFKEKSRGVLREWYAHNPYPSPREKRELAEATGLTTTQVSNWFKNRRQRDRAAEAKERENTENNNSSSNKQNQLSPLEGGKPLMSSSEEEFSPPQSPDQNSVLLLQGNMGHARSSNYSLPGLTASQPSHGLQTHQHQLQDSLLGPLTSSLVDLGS
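GST-Six1 + His-Eya2 (5X stock: 250/500 nM); Tris pH 8.0, 300 mM NaCl, 0.05% BSA, 0.02% Tween 20; GSH donor/Ni acceptor beads; 1 h 37 °C dark; AlphaScreen readout.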
Starred values were filed as active, the others as inactive; ? = inconclusive; . = no result shown; [ ] = remark or other dose. Unless noted, the call rests on the fitted dose curve; in most records, active means well fitted inhibition curve with a large enough effect; inconclusive means small, poorly fitted or top-dose-only effect; inactive means no such curve, though single readings can be large or run the other way.

SMILES	BAZ2B inh	HP1b binding inh	JMJD2A Tudor inh	G9a inh	CtBP-E1A inh	Six1-Eya2 blk
Cc1nnc(NC(=O)CSc2nc3[nH]ncc3c(=O)[nH]2)s1	-24%	34%	-7%	35µM*	.	4
COc1cccc(CNC(=O)C2CCCN(C(=O)c3ccc(Cl)cc3)C2)c1 (centres undefined)	-3%	29%	5%	-6%[12.7 µM]	3	-1
O=C(O)c1ncn(Cc2ccccc2)c1C(=O)O	32µM*	55%	6.3µM*	10µM*	?	-69*
CC1(C)CC(=O)C2=C(C1)N(c1cccc(O)c1)C1=C(C2)C(=O)CC(C)(C)C1	?	56%	8%	2.2µM*	1	-3
N=c1oc2ccc(Cl)cc2cc1C(=O)Nc1ccc(F)cc1	-4%	25%	1%	-10%[2.33 µM]	1	-4
COc1ccc(OC)c(-n2c(-c3ccc(O)cc3O)n[nH]c2=S)c1	-8%	10%	4µM*	.	-9	0
Cc1ccc(-c2nc(CNC(=O)c3ccco3)cs2)cc1	-16%	34%	-1%	50µM*	3	1
COc1ccc(NC(=O)c2ccc3c(SCC(=O)O)c4c(nc3c2)CCCC4)cc1OC	-2%	49%	-11%	8%[59 µM]	.	.
CCOC(=O)c1cc(-c2ccc(F)cc2)n(CCC(=O)Nc2nc3ccc(OC)cc3s2)c1C	?	-25%	56µM*	-49%[59 µM]	.	.
CN(C)CCCN(C(=O)c1ccc(S(=O)(=O)N2CCCC2)cc1)c1nc2c(F)cc(F)cc2s1	5%	-1%	-19%	?	-7	3
Cc1nc2nc(NC(=O)c3ccc(F)cc3)[nH]n2c(=O)c1Cc1ccccc1	-9%	21%	-32%	-42%[59 µM]	.	.
Cc1ccc(-c2csc(=Nc3cccnc3)n2CCCN2CCCC2=O)cc1C	?	?	?	-21%[59 µM]	-14	-9
CC1=C(C(=O)N(C)C)CC(CC(=O)NCc2cccs2)C(=O)N1CCCN1CCCC1=O (centres undefined)	.	.	.	.	6	-4
NNc1nc(-c2ccccc2)cs1	?	12%	?	22µM*	-2	-2
CC(=O)c1ccc(NC(=O)CSC2=NS(=O)(=O)c3cc(Cl)ccc3N2)cc1	-8%	8%	-11%	?	-5	-6
O=C(Oc1ccc2c(=O)c(Cl)coc2c1)c1ccncc1	?	40%	-2%[57.1 µM]	35µM*	3	17
Cc1ccc2scc(CN3CCCC3)c2c1	.	30%	6%	.	5	-3
CCc1ccc(NC(=O)c2cc(-c3ccc(F)cc3)on2)cc1	-9%	6%[57 µM]	-8%	16%[59 µM]	.	5
Cc1ccc(NC2=C(Cl)C(=O)OC2OC(=O)c2ccco2)cc1C (centres undefined)	-4%	30%	-9%	0%[59 µM]	17	-1
CCOC(=O)[C@]12CCC=C1N(Cc1ccco1)C(=O)[C@H](CC(=O)NCc1ccc(C)o1)C2	.	.	.	.	-5	-13
Cc1cc2c(s1)c1cnn(Cc3c(F)c(F)cc(F)c3F)c(=O)c1n2C	.	.	-13%	.	.	.
COc1ccc(COCC(O)CN2CCC(CN3C(=O)c4cccc5cccc(c45)C3=O)CC2)cc1OC (centres undefined)	-38%	7%	-20%	79µM*	-20	-23
CCN(CC)c1ccc(NC(=O)c2cc(C)nc3c2c(C)nn3-c2ccc(C)cc2)c(C)c1	9%[57.1 µM]	26%	-5%	-44%[59 µM]	.	.
COc1cc(OC)c2c(c1C(CCN1CCOCC1)c1ccc(N(C)C)cc1)OC(=O)CC2c1ccc(N(C)C)cc1 (centres undefined)	10µM*	14µM*	6.3µM*	-168%[59 µM]	?	-80*
O=C(Nc1ccnn1C1CCN(C(=O)c2cccnc2)CC1)c1cccc(F)c1	.	.	.	.	3	0
SMILES	BAZ2B inh	HP1b binding inh	JMJD2A Tudor inh	G9a inh	CtBP-E1A inh	Six1-Eya2 blk
CCN(CC)c1ccc(NC(=O)CN2CCN(S(=O)(=O)c3ccc(C(C)C)cc3)CC2)cc1	7.9µM*	?	14µM*	?	.	.
O=C(COC(=O)/C=C/c1ccc(Br)o1)NC1CCCCC1	?	8%	79µM*	2%[12.7 µM]	-10	-5
Cc1ccc(Cl)cc1Nc1nc(-c2sc(NC(=O)c3cccc(Cl)c3)nc2C)cs1	?	.	.	32µM*	.	.
CC(C)c1ccc(NC(=S)NNC(=O)c2cccs2)cc1	-18%	-23%	-35%	?	1	0
Cc1nonc1NC(=O)CSc1nnc(-c2ccoc2C)n1CC(C)C	-29%	45%	-6%	?	4	0
CC1CCCN(CCOCCOc2ccc(Br)cc2Cl)C1 (centres undefined)	?	?	2.8µM*	10µM*	-20	6
Cc1nc2cncnc2n(-c2ccccc2)c1=O	.	.	.	16%[12.7 µM]	.	.
COc1cccc(-n2cc(C(=O)OCc3ccc(F)c(F)c3)c3ccccc3c2=O)c1	14%	33%[57 µM]	-9%	6%[59 µM]	.	.
c1ccc(Cc2nnc3sc(-c4cccnc4)nn23)cc1	9%	-20%	-21%	?	-6	-4
O=[N+]([O-])c1ccccc1Nc1nc(-c2cccnc2)cs1	14µM*	?	35µM*	?	.	-11
CCOC(=O)c1sc2ncn(CC(=O)Nc3cc(C)cc(C)c3)c(=O)c2c1C	5%	34%	2%	3%[59 µM]	.	.
O=c1cnc(-c2ccc(Cl)cc2)cn1O	?	1%	89µM*	2%	.	-3
COc1ccc(Cl)cc1NC(=O)N1CCN(S(=O)(=O)c2ccc3c(ccn3C)c2)CC1	-13%	0%[57 µM]	-35%	2%[59 µM]	.	.
COc1ccc(CCNC(=O)Cc2cc(OCc3ccccc3)c(OC)cc2[N+](=O)[O-])cc1OC	0%	-6%	-19%	-31%[59 µM]	-14	-3
Cc1ccc2nc(-c3ccc(NC(=O)COc4ccc(Cl)c(C)c4)cc3)sc2c1	-11%	2%	-12%	?	.	.
Cc1ccc(C(=O)CC(C(=O)O)c2cn(CCC#N)c3ccccc23)cc1 (centres undefined)	3%	?	50µM*	?	-2	5
CN(C)/C=C/C=C1C(=O)CCCC1=O	56µM*	?	?	?	1	-2
Cc1ccc(Cl)cc1-c1cc(C(=O)N2CCc3ccccc3C2)[nH]n1	.	.	.	.	2	-7
C#CCOCCOCCOCCNc1nc(N2CCN(C(=O)[C@H](CCC(=O)O)n3cc(C(N)CO)nn3)CC2)nc(N2CCN(C(=O)[C@H](CCC(=O)O)n3cc(C(N)CO)nn3)CC2)n1 (some centres undefined)	14µM*	.	.	?	.	.
COCCN(CCOC)Cc1cc(=O)oc2cc3c(cc12)CCC3	-26%	52%	-12%	50µM*	7	2
Cc1oc(-c2ccc(C(=O)N(C)Cc3ccccc3)cc2)nc1CN1CCc2ccccc21	25µM*	-22%[57 µM]	28µM*	?	.	.
